# High-throughput results (PubChem)
# A selection: hits, their analogues and other compounds. The true share with any hit is near 9.4%.
# ELG1 DNA repair: ELG1-dependent DNA repair inhibition | HEK293T ELG1-luciferase reporter, luminescence, 16 h; DNA damage induced by 5-fluorouridine | Potency, µM (doses to about 46.1 µM), inactives show at the highest dose activity change, negative = inhibition, actives largely listed as inhibitors | actives 2.3% (n = 330,000); note: % is set by controls: 0 for no effect and ±100 for the full control effect; nearly all actives have a fitted effect of over 55% in size
#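 Quantitative HTS, concentration-response format. 2,000 cells/well co-treated with 5-fluorouridine and compound, 16 hr in 5% CO2 at 37 °C; ONE-Glo luminescence read after 30 min.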
# Rab9 promoter act: activators of Rab9 promoter; Huh7 Rab9 promoter-luciferase reporter, luminescence, 24 h; actives 2.8% (n = 320,000); Potency, µM (series often up to 9.22 µM), for the others: top-dose activation, negative = inhibition, usual class: activators; note: % of control where 0% means no effect; nearly all actives have a fitted effect of over 60% in size
#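 Huh7 reporter line, Rab9 promoter upstream of luciferase. Compound exposure 24 h at 37 °C in reduced-serum medium with 10% FBS. Read-out: luminescence.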
# SMN2 splice enh: increases expression of the SMN2 splice variant; HEK293 SMN2-luciferase splicing reporter, luminescence, 30-36 h; Potency, µM (doses to about 46.1 µM), without a hit: at the top dose activity change, positive = activation, actives largely listed as activators; actives 2.8% (n = 210,000); AID 1458; note: % of control where 0% means no effect; nearly all actives have a fitted effect of over 55% in size
#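 qHTS luciferase splicing reporter: luminescence rises when SMN2 exon 7 is included in transfected HEK293 cells. Compound exposure lasted 30-36 h at 37C, with 4.5 mM final sodium butyrate as control, followed by a ONE-Glo read.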
# NPC1 prom act: activates the NPC1 promoter; actives 2.4% (n = 320,000); Huh7 NPC1 promoter luciferase reporter, 24 h; Potency, µM (doses to about 9.22 µM), without a hit: top-dose activation, actives largely listed as activators; note: % of control where 0% means no effect; nearly all actives have a fitted effect of over 60% in size
#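 Cells: Huh7 expressing luciferase under the NPC1 promoter, 1500/well. Seeded 2 h, compound added, incubated 24 h at 37 °C. Luciferase reagent, 10 min ambient, then luminescence.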
# ELG1 genotoxic: genotoxicity induction in ELG1-luciferase HEK293T cells. Potency, µM (titrated, usually from 46 µM), for the others: at the top dose activity change, positive = activation, usual class: activators. HEK293T ELG1-luciferase reporter, luminescence, 16 h. AID 504466. actives 1.3% (n = 330,000); note: % of control where 0% means no effect; nearly all actives have a fitted effect of over 60% in size
#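 HEK293T cells expressing luciferase-tagged ELG1 were exposed to compound or DMSO vehicle for 16 hr at 37 °C and 5% CO2. Luciferase activity was then measured with ONE-Glo after 30 min at room temperature.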
# FLuc counter: inhibits or activates purified firefly luciferase, miR-21 counter-screen; AID 588342; Potency, µM (titrated, usually from 57.5 µM), for inactives: at the highest dose activity change, negative = inhibition, usual class: inhibitors; actives 6.9% (n = 360,000); P08659; purified FLuc, Km substrates, luminescence inhibition;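 note: plate controls were vehicle for no effect and reference inhibitor for full effect; nearly all actives have a fitted effect of over 55% in size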
# Target sequence (P08659 whole entry, looked up): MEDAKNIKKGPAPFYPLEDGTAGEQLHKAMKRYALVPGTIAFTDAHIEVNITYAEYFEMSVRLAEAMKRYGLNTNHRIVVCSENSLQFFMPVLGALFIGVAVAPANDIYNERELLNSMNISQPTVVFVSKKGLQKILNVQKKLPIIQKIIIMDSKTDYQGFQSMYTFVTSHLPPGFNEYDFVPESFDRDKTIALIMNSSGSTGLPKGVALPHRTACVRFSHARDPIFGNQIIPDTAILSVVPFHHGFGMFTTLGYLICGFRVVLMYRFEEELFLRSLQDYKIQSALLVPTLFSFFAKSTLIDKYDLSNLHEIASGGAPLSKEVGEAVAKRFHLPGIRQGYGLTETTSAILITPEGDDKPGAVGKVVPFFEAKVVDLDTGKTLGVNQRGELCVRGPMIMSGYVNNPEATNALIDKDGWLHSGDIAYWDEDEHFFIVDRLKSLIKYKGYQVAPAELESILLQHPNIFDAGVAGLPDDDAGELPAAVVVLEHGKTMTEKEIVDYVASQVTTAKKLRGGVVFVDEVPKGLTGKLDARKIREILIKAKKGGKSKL
#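 Biochemical qHTS of compounds, final roughly 60 µM downward over six points, against 10 nM purified firefly luciferase using Km concentrations of substrates (10 uM D-luciferin, 10 uM ATP) in Tris acetate pH 7.5 buffer; luminescence output.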
# Numbers without * were called inactive; ? = inconclusive; · = no result given; [ ] = remark or other dose. Calls come from the whole dose curve; as a rule, active = well fitted curve in the direction sought with a large enough effect; inconclusive = small, poorly fitted or top-dose-only effect, or another doubt; inactive = no such curve, though single readings can be large; an effect the other way counts as inactive or inconclusive. Potency is the fitted concentration of half-maximal effect.
SMILES,ELG1 DNA repair,Rab9 promoter act,SMN2 splice enh,NPC1 prom act,ELG1 genotoxic,FLuc counter
Cc1c(OCC(=O)NCc2ccccn2)ccc2c3c(c(=O)oc12)CCCC3,4%,0%,·,10%,0%,-4%
O=c1cc(-c2ccccc2)c2cc(Cl)c3c(c2o1)CN(Cc1ccccc1)CO3,·,·,-5%,·,·,-18%
Cc1nc(N2CCN(C(=O)c3ccco3)CC2)c2c3c(sc2n1)CCCC3,18µM*,3%,-28%,-1%,-8%,-1%
O=C(Nc1c(Cl)cccc1Cl)c1cc(-c2ccc3c(c2)OCO3)on1,·,·,15%,·,·,-22%
CCOc1ccc2nc(NC(=O)c3ccco3)sc2c1,?,0.32µM*,·,0.32µM*,1.3µM*,0.67µM*
N#CCC(=O)N/N=C\c1cccc(OC/C=C/c2ccccc2)c1,?,?,·,0.56µM*,?,13µM*
Cc1ccc2oc(C(=O)NCCC3CCCCO3)c(C)c2c1 (centres undefined),?,0.45µM*,·,0.56µM*,3.7µM*,2.7µM*
CCCCOc1ccc(CSc2n[nH]c(C)n2)cc1,?,?,18µM*,?,21µM*,?
CSc1ccccc1NC(=O)CSCc1ccc(C)cc1,2%,3%,-14%,-18%,-2%,-11%
Cc1ccccc1NC(=O)c1ccc2c(c1)OCCO2,?,?,?,?,?,1%[2.3 µM]
COc1cc2ccccc2cc1C(=O)N1CCN(c2nc3ccc(F)cc3s2)CC1,·,·,·,·,·,-12%
COc1ccc(C(=O)/C=C/c2ccccc2)c(OC)c1,?,?,·,?,4%,4.8µM*
CCOCCCNC(=O)c1ccc(OC(C)=O)cc1,4%,-2%,18%,5%,4%,0%
Cc1cnc(CNc2ncnc3ccc(-c4ccccc4C#N)cc23)cn1,·,·,-13%,·,·,·
Cc1[nH]n(-c2ccc(F)cc2)c(=O)c1/C=N/c1sc2c(c1C#N)CCCC2,1%,0%,-22%,1%,-5%,13µM*
O=C1c2cccc3cccc(c23)C(=O)N1CCN1CCN(CC(O)COCc2ccc(Cl)cc2)CC1 (centres undefined),21µM*,-8%,-25%,-4%,-5%,2%
CCc1ccc(Nc2ncc3c(n2)CC(c2ccc(OC)cc2)CC3=O)cc1 (centres undefined),-9%,-1%,-15%,-2%,0%,5%
COC(=O)c1ccc(NC(=O)c2cccc(OC)c2)cc1,?,?,?,?,?,19µM*
COc1ccc(-c2nc(-c3cccs3)c(-c3cccs3)[nH]2)cc1OC,21µM*,0%,?,0%,-3%,?
CC(=O)Nc1cccc(-c2nc3ccccc3s2)c1,?,2.2µM*,13µM*,?,?,9.5µM*
C[C@H](NC(=O)N1CCc2nc(-c3ccccc3)c3c(c2C1)CO[C@@H](C)C3)c1ccccc1,·,·,1%[9.22 µM],·,·,·
Cn1c(=O)c2c(-c3ccccc3)n3c(c2n(C)c1=O)C(c1cccc([N+](=O)[O-])c1)Nc1ccccc1-3 (centres undefined),·,·,·,·,·,1%
COc1ccc(C2CC(=O)c3cc(-c4nc(-c5cccc([N+](=O)[O-])c5)cs4)c(=O)n(-c4cccc(C)c4)c3C2)cc1 (centres undefined),·,·,-6%,·,·,4%
COc1ccc(C2=CC(c3sccc3C)n3nnnc3N2)cc1 (centres undefined),?,2.8µM*,20%,2.8µM*,?,-10%
O=C(COc1cccc(C(F)(F)F)c1)N1CCN(c2ccc(O)cc2)CC1,16µM*,-3%,-15%,1%,-11%,-11%
SMILES,ELG1 DNA repair,Rab9 promoter act,SMN2 splice enh,NPC1 prom act,ELG1 genotoxic,FLuc counter
COCCn1c(=O)c(CCc2ccccc2)nc2cnc(Oc3cccc(Cl)c3)nc21,·,·,-45%,·,·,·
COCCCn1c(SCC(=O)Nc2ccccc2OC)nc2c(sc3ccccc32)c1=O,·,·,·,·,·,-1%
S=C(Nc1ccc(Br)cc1)NC1CCCC1,?,?,11µM*,26%,12%,12µM*
CN(CC(=O)Nc1ccccc1Br)C(=O)c1ccccc1-c1nc2ccccc2s1,21µM*,2%,·,5%,-9%,-4%
CCCCOc1ccc(C2c3c(-c4ccccc4O)n[nH]c3C(=O)N2Cc2ccncc2)cc1OC (centres undefined),·,·,0%,·,·,-11%
COCC(C)N=C1NN=C(c2c[nH]c3ccccc23)CS1 (centres undefined),?,?,·,19%,?,21µM*
COc1ccccc1OCC(=O)N(Cc1ccco1)Cc1ccccc1F,·,·,-8%,·,·,-14%
Cc1cnc(NC(=O)c2ccc3c(c2)OCCO3)s1,?,0.1µM*,·,?,?,0.11µM*
COc1cccc2cc(C(=O)NCCc3ccccc3)c(=O)oc12,?,5%,·,5%,?,11µM*
Cc1cc2nn(-c3ccc(F)cc3)nc2cc1NC(=O)c1cccc2c(Cl)cccc12,·,·,6%,·,·,-8%
CC(C)(C)c1ccc(C(=O)NCCOc2ccccc2)cc1,?,?,·,0.32µM*,0.73µM*,0.34µM*
O=C1/C(=C/c2cccnc2)SC(=S)N1NS(=O)(=O)c1ccccc1,14%,1%[1.84 µM],·,-4%,1%,-8%
O=C(CSc1nc2c([nH]c3ccccc32)c(=O)n1-c1ccccc1)N1CCc2ccccc21,·,·,·,·,·,-3%
COc1ccc(-c2cc(C(=O)NCC3CCCO3)c3ccccc3n2)c(OC)c1 (centres undefined),-4%,-3%,·,-7%,-10%,0%
FC(F)(F)c1cccc(N2CCc3cn[nH]c32)c1,?,-1%,-14%,10%,14%,24µM*
O=c1[nH]c(SCCOc2ccccc2F)nc2ccccc12,?,18%,·,12%,8%,27µM*
CCOc1ccc(NC(=O)c2cnc(N3CCCCC3)c3ccccc23)cc1,·,·,·,·,·,11µM*
COC(=O)C1=C(C)N(Cc2ccccc2)C(=NCc2cccc(C(F)(F)F)c2)N[C@H]1c1cccc(C(F)(F)F)c1,18µM*,-6%,·,-3%,-11%,1%
Cc1ccc(-n2nc3ccc(N)cc3n2)cc1Cl,?,?,·,?,?,0.67µM*
Cc1nn(-c2ccc(N3CCCC3)nn2)c(C)c1CCC(=O)N1CCN(c2ccccc2)CC1,·,·,·,·,·,-10%
Cc1c(C(=O)N2CCCCCC2)c(S(=O)(=O)N(Cc2ccccc2)C(C)(C)C)c(C)n1C,·,·,·,·,·,-3%
Cc1cc(NCC2CCCO2)n2c(nc3ccccc32)c1C#N (centres undefined),·,·,-16%,·,·,0%
